Where a name gives a salt, the structure may show the parent alone. ± gives the standard deviation of the averaged measurements.
Assays:
[1] = tested on: Saccharomyces cerevisiae BY4741 SeMeCo community; experiment: mean cell size (pixel area) (pixels); higher = larger cells; settings: 10 µM; 24 h; SM minimal medium
In short: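 Yeast cells were fixed with paraformaldehyde, imaged by automated confocal microscopy and analysed in Harmony to obtain mean cell pixel area per well. They came from a four-plasmid fluorescent Saccharomyces cerevisiae BY4741 community, each plasmid complementing one auxotrophy and carrying a fluorescent marker. Before imaging, 70 µl of culture at OD600 = 0.3 was incubated for 24 h in SM medium in 384-well plates predosed acoustically with drug (final 10 µM). Values are means of 3 replicates. Same SeMeCo high-content imaging drug screen: Selleck FDA-approved drugs at 10 µM, 24 h in SM medium, 384-well plates, 3 replicates.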

[2] = tested on: Saccharomyces cerevisiae BY4741 SeMeCo community; experiment: z-score of prototroph abundance vs DMSO median; higher = larger share of this subpopulation than in DMSO controls; settings: 10 µM; 24 h; SM minimal medium; subpopulation (auxotrophy): Prototroph
In short: (§1)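 Subpopulation abundance was reported as a z-score against the median of vehicle wells. The Saccharomyces cerevisiae BY4741 community, carrying four plasmids that each restored one auxotrophy and encoded a distinct fluorescent protein, was grown 24 h in minimal SM medium in 384-well plates holding library drugs at 10 µM final. Cells were paraformaldehyde-fixed and imaged by automated confocal microscopy, with single-auxotroph fluorescent strains used for thresholds and autofluorescence correction.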

[3] = tested on: Saccharomyces cerevisiae BY4741 SeMeCo community; experiment: z-score of subpopulation abundance vs DMSO median, subpopulation auxotrophic for M; higher = larger share of this subpopulation than in DMSO controls; settings: 10 µM; 24 h; SM minimal medium; subpopulation (auxotrophy): M
In short: as §1

[4] = tested on: Saccharomyces cerevisiae BY4741 SeMeCo community; experiment: z-score of subpopulation abundance vs DMSO median, subpopulation auxotrophic for L; higher = larger share of this subpopulation than in DMSO controls; settings: 10 µM; 24 h; SM minimal medium; subpopulation (auxotrophy): L
In short: as §1

[5] = tested on: Saccharomyces cerevisiae BY4741 SeMeCo community; experiment: z-score of subpopulation abundance vs DMSO median, subpopulation auxotrophic for U; higher = larger share of this subpopulation than in DMSO controls; settings: 10 µM; 24 h; SM minimal medium; subpopulation (auxotrophy): U
In short: as §1

[6] = tested on: Saccharomyces cerevisiae BY4741 SeMeCo community; experiment: z-score of subpopulation abundance vs DMSO median, subpopulation auxotrophic for H; higher = larger share of this subpopulation than in DMSO controls; settings: 10 µM; 24 h; SM minimal medium; subpopulation (auxotrophy): H
In short: as §1

[7] = tested on: Saccharomyces cerevisiae BY4741 SeMeCo community; experiment: z-score of subpopulation abundance vs DMSO median, subpopulation auxotrophic for LU; higher = larger share of this subpopulation than in DMSO controls; settings: 10 µM; 24 h; SM minimal medium; subpopulation (auxotrophy): LU
In short: as §1

[8] = tested on: Saccharomyces cerevisiae BY4741 SeMeCo community; experiment: z-score of subpopulation abundance vs DMSO median, subpopulation auxotrophic for HM; higher = larger share of this subpopulation than in DMSO controls; settings: 10 µM; 24 h; SM minimal medium; subpopulation (auxotrophy): HM
In short: as §1

[9] = tested on: Saccharomyces cerevisiae BY4741 SeMeCo community; experiment: z-score of subpopulation abundance vs DMSO median, subpopulation auxotrophic for HU; higher = larger share of this subpopulation than in DMSO controls; settings: 10 µM; 24 h; SM minimal medium; subpopulation (auxotrophy): HU
In short: as §1

[10] = tested on: Saccharomyces cerevisiae BY4741 SeMeCo community; experiment: z-score of subpopulation abundance vs DMSO median, subpopulation auxotrophic for UM; higher = larger share of this subpopulation than in DMSO controls; settings: 10 µM; 24 h; SM minimal medium; subpopulation (auxotrophy): UM
In short: as §1

[11] = tested on: Saccharomyces cerevisiae BY4741 SeMeCo community; experiment: z-score of subpopulation abundance vs DMSO median, subpopulation auxotrophic for HL; higher = larger share of this subpopulation than in DMSO controls; settings: 10 µM; 24 h; SM minimal medium; subpopulation (auxotrophy): HL
In short: as §1

[12] = tested on: Saccharomyces cerevisiae BY4741 SeMeCo community; experiment: z-score of subpopulation abundance vs DMSO median, subpopulation auxotrophic for HLU; higher = larger share of this subpopulation than in DMSO controls; settings: 10 µM; 24 h; SM minimal medium; subpopulation (auxotrophy): HLU
In short: as §1

[13] = tested on: Saccharomyces cerevisiae BY4741 SeMeCo community; experiment: z-score of subpopulation abundance vs DMSO median, subpopulation auxotrophic for HLM; higher = larger share of this subpopulation than in DMSO controls; settings: 10 µM; 24 h; SM minimal medium; subpopulation (auxotrophy): HLM
In short: as §1

[14] = tested on: Saccharomyces cerevisiae BY4741 SeMeCo community; experiment: z-score of subpopulation abundance vs DMSO median, subpopulation auxotrophic for HUM; higher = larger share of this subpopulation than in DMSO controls; settings: 10 µM; 24 h; SM minimal medium; subpopulation (auxotrophy): HUM
In short: as §1

[15] = tested on: Saccharomyces cerevisiae BY4741 SeMeCo community; experiment: z-score of subpopulation abundance vs DMSO median, subpopulation auxotrophic for LUM; higher = larger share of this subpopulation than in DMSO controls; settings: 10 µM; 24 h; SM minimal medium; subpopulation (auxotrophy): LUM
In short: as §1

[16] = tested on: Saccharomyces cerevisiae BY4741 SeMeCo community; experiment: z-score of subpopulation abundance vs DMSO median, subpopulation auxotrophic for HLUM; higher = larger share of this subpopulation than in DMSO controls; settings: 10 µM; 24 h; SM minimal medium; subpopulation (auxotrophy): HLUM
In short: as §1

[17] = tested on: Saccharomyces cerevisiae BY4741 SeMeCo community; experiment: z-score of subpopulation abundance vs DMSO median, subpopulation auxotrophic for LM; higher = larger share of this subpopulation than in DMSO controls; settings: 10 µM; 24 h; SM minimal medium; subpopulation (auxotrophy): LM
In short: as §1

| Compound | mean cell size [1] | z-score of prototroph abundance [2] | z-score of subpopulation abundance [3] | z-score of subpopulation abundance [4] | z-score of subpopulation abundance [5] | z-score of subpopulation abundance [6] | z-score of subpopulation abundance [7] | z-score of subpopulation abundance [8] | z-score of subpopulation abundance [9] | z-score of subpopulation abundance [10] | z-score of subpopulation abundance [11] | z-score of subpopulation abundance [12] | z-score of subpopulation abundance [13] | z-score of subpopulation abundance [14] | z-score of subpopulation abundance [15] | z-score of subpopulation abundance [16] | z-score of subpopulation abundance [17] |
| --- | --- | --- | --- | --- | --- | --- | --- | --- | --- | --- | --- | --- | --- | --- | --- | --- | --- |
| C[C@@H]1C/C=C/C=C/C=C/C=C/[C@H](O[C@@H]2O[C@H](C)[C@@H](O)[C@H](N)[C@@H]2O)C[C@@H]2O[C@](O)(C[C@@H](O)C[C@H]3O[C@@H]3/C=C/C(=O)O1)C[C@H](O)[C@H]2C(=O)O [Natamycin] | 12.31 ± 0.094 | -16.3 | -8.99 | 1.74 | 4.12 | 12.5 | 8.63 | 8.62 | 33.6 | 9.97 | 22.5 | 22.7 | 38.1 | 25.6 | 14.5 | 40.5 |  |
| Cc1cc(NS(=O)(=O)c2ccc(N)cc2)no1 [Sulfamethoxazole] | 12.4 ± 0.24 | -0.28 | 0.51 | 0.5 | -0.2 | -0.46 | 0.02 | 0.18 | -0.16 | 0.65 | 0.5 | 1.04 | -0.58 | -0.13 | -0.02 | -0.41 |  |
| CC1(C)S[C@@H]2[C@H](NC(=O)Cc3ccccc3)C(=O)N2[C@H]1C(=O)O [Benzylpenicillin potassium] | 12.1 ± 0.18 | -0.27 | -0.08 | 0.24 | 0.62 | -0.83 | 0.51 | -0.39 | -0.05 | -0.02 | -0.23 | 0.89 | 0.2 | 0.17 | 0.72 | 0.88 |  |
| O=C1CN2Cc3c(ccc(Cl)c3Cl)N=C2N1 [Anagrelide HCl] | 12.3 ± 0.29 |  | -0.78 | -0.32 | -0.23 |  | -0.64 |  |  | 0.39 | 0.5 | 0.58 | 1.02 | 0.14 | -0.58 |  | -0.53 |
| COc1ccnc(C[S+]([O-])c2nc3cc(OC(F)F)ccc3[nH]2)c1OC (centres undefined) [Pantoprazole sodium] | 12.5 ± 0.28 | -0.43 | 0.43 | -0.4 | -0.3 | 0.86 | -0.65 |  |  | 0.55 | -0.43 | -0.16 | -0.85 | 0.3 |  |  | 0 |
| COCCCN1CCC(NC(=O)c2cc(Cl)c(N)c3c2OCC3)CC1 [Prucalopride Succinate] | 12.5 ± 0.32 | -1.55 | 0.77 | -0.33 | 0.93 | -0.29 | 0.16 | 0.63 | 1.07 | 1.44 | 0.16 | 1.78 | 1.1 | 1.42 | 0.31 | 2.43 |  |
| CCCN[C@H]1CCc2nc(N)sc2C1 [Pramipexole 2HCl Monohydrate] | 12.56 ± 0.054 |  | 0.15 | -0.36 | -0.54 | -0.51 | -0.67 |  | -0.19 | -0.95 | -0.02 | -0.47 | -0.59 | -0.88 | -0.47 | -0.69 | -1.2 |
| c1ccc2[nH]c(-c3cscn3)nc2c1 [Thiabendazole] | 12.3 ± 0.24 |  | 0.77 | -0.23 | -0.7 | -0.52 | -0.61 |  | -0.69 | -0.41 | -0.01 | -0.4 | -0.38 | 0.33 | 0.16 | -0.43 | 0.06 |
| CO/N=C(\C(=O)N[C@@H]1C(=O)N2C(C(=O)O)=C(CSc3nc(=O)c(O)nn3C)CS[C@H]12)c1csc(N)n1 [Ceftriaxone Sodium Trihydrate] | 12.23 ± 0.09 | 0.45 | -1.17 | 2.07 | 0.09 | -0.32 | 0.56 | -1.19 | 0.14 | -2.42 | 0.91 | 2.14 | 0.5 | -2.14 | -0.43 | 0.83 |  |
| CCS(=O)(=O)CCn1c([N+](=O)[O-])cnc1C [Tinidazole] | 12.26 ± 0.046 |  | -0.75 | 0.1 |  | -1.03 | 0.29 |  | -0.4 | -0.43 | -0.55 | 0.09 | -1.15 | -0.47 | -0.2 |  | 0.29 |
| Cn1c(=O)c2c(ncn2CC2OCCO2)n(C)c1=O [Doxofylline] | 12.2 ± 0.51 | 0.31 | -0.41 | 0.55 | -0.22 |  | 0.9 | -0.89 | -0.64 | -0.67 | 0.28 | -0.64 | -0.9 | -0.34 | -0.24 | -0.8 |  |
| O=C(O[C@H]1CN2CCC1CC2)N1CCc2ccccc2[C@@H]1c1ccccc1 [Solifenacin succinate] | 12.1 ± 0.28 | -0.49 | 0.77 | -0.16 | 0.4 | -0.91 | 0.43 |  |  | 1.06 |  | 0.46 | 0.25 | 0.3 | 0.68 |  | 0.27 |
| Fc1ccc([C@@H]2CCNC[C@H]2COc2ccc3c(c2)OCO3)cc1 [Paroxetine HCl] | 12.47 ± 0.086 | 0.34 | -0.31 | -0.43 | 0.75 | 0.09 | -0.16 | -0.49 | -1.01 | -0.16 | 0.14 | -0.09 | 0.16 | -0.39 | -1.08 | 0.06 |  |
| CCN(CC)CCOC(=O)c1ccc(N)cc1 [Procaine] | 12.2 ± 0.13 |  | -1.12 | -0.42 |  | -0.4 | 0.48 |  | 0.81 | 0.14 | -0.79 | -1.15 | -1.03 | 0.39 | 0.13 | -0.71 | -0.46 |
| CO[C@@]1(NC(=O)C(C(=O)O)c2ccc(O)cc2)C(=O)N2C(C(=O)O)=C(CSc3nnnn3C)CO[C@@H]21 (some centres undefined) [Latamoxef sodium] | 12.7 ± 0.16 | 0.35 | 0.17 | -0.05 | -0.29 |  | -0.08 |  | 0 |  | -0.07 | 0.4 | 0.83 | -0.43 | -0.71 |  | -0.29 |

— the supplement of paper PMC8975748
